Source: PubChem BioAssay
Sm TGR inh = blocks Schistosoma mansoni thioredoxin glutathione reductase. purified TGR, DTNB reduction, TNB absorbance 405 nm. 3% of 360,000 active. AID 485364. Potency, µM (highest dose often 114 µM), hits mostly inhibitors; also: nearly all actives have a fitted effect of over 60% in size
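Kinetic colorimetric format: TGR-catalysed, NADPH-driven DTNB reduction monitored via TNB absorbance. Enzyme dispensed at 20 nM; compound exposure 15 min at room temperature before reaction start.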
Pf growth 96h = P. falciparum growth inhibition at 96 hours | 6.9% of 320,000 active | Potency, µM (titrated, usually from 28.7 µM), usual class: inhibitors | P. falciparum luciferase reporter growth, 96 h | AID 504834
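Erythrocytes infected with luciferase-expressing P. falciparum were dispensed at 2% hematocrit and 0.05% parasitemia (final), then incubated with compounds 96 hours at 37 C in 5% CO2. Luminescence after detection reagent addition reported growth.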
Cycloheximide cs = affects cycloheximide protein synthesis inhibition readout, counter-screen. 12% of 300,000 active. max response, %. cell reporter, cycloheximide protein synthesis inhibition counterscreen; in the data active = max response mostly above about 13%, no sharp cut-off; inactive = mostly below about 14%; also: read at 38.3 µM for the half of the compounds with a filed dose
NS1 inh = inhibitors of influenza NS1 protein function; Potency, µM (doses to about 46.1 µM); 0.4% of 270,000 active; calls by dose curve; also: actives are rising curves; nearly all actives have a fitted effect of over 50% in size
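OD600 was taken as the measure of yeast growth restored by compound in an NS1-expressing S. cerevisiae strain. Cells had been washed out of glucose medium and diluted 1:100 into galactose -URA medium, pH 6.0.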
Shiga inhibitor = Shiga toxin inhibition; 9.2% of 290,000 active; Vero cells, Shiga toxin protein synthesis inhibition reporter; inhibition, % at 38.7 µM; AID 2315; in the data active = inhibition mostly above about 28%, no sharp cut-off; inactive = mostly below about 43%
Pf growth 48h = inhibits P. falciparum growth in the first generation, 48 h | P. falciparum luciferase growth in erythrocytes, 48 h | Potency, µM (top dose mostly 28.7 µM), hits mostly inhibitors | 5.9% of 310,000 active
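Firefly luciferase activity from engineered P. falciparum reports growth; inhibitors lower the luminescent signal. Cultures contained 2% hematocrit erythrocytes at 0.1% final parasitemia.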
Hits are given with their value; – = inactive; ? = inconclusive; · = no result given; + = active, no number; [ ] = remark or other dose. The list is not random: actives were taken first. Their share in the collection is about 21%. Unless noted, calls follow the shape of the dose curve; as a rule, active = well fitted curve in the direction sought with a large enough effect; inconclusive = small, poorly fitted or top-dose-only effect, or another doubt; inactive = no such curve, though single readings can be large; an effect the other way counts as inactive or inconclusive.

SMILES	Sm TGR inh	Pf growth 96h	Cycloheximide cs	NS1 inh	Shiga inhibitor	Pf growth 48h
CC(=O)Nc1ccc(-n2c(CCC(=O)O)ccc2-c2ccc(C)cc2)cc1	14µM	·	·	·	·	·
CC1CCN(c2nc3ccccc3nc2C(C#N)C(=O)NC2CCCCC2)CC1 (stereo not drawn)	–	–[5.75 µM]	–	–	–	–
CC(=O)c1cccc(NC(=O)c2cc(-c3ccc4c(c3)OCCO4)on2)c1	–	·	·	·	·	·
COc1cccc(N2CC(NC(=O)c3cccs3)CC2=O)c1 (stereo not drawn)	–	·	·	·	·	·
Oc1csc(Cc2nc(-c3ccc(Br)cc3)cs2)n1	–	–	38.0	·	129.9	–
CN(CCCC1CCCC1)C(=O)CC1C(=O)NCCN1Cc1cccc(F)c1F (stereo not drawn)	28µM	?	–	–	–	?
C=CCCCCCCCC(=O)OC	50µM	–	–	–	–	?
CCOC(=O)CSc1ncc(-c2ccccc2)cn1	–	–	–	–	–	–
COc1cc2c(cc1OC)C(C)N(C(=O)[C@@H](NC(=O)c1ccccc1)C(C)C)CC2 (stereo partly drawn)	–	–	–	–	–	–
Cc1cc(C)cc(OCCOc2cccc(C=C3C(=O)NC(=O)NC3=O)c2)c1	32µM	–	18	–	55	–
C=C(C)Cn1c(=O)c2c(nc3n2CCN3c2ccc(CC)cc2)n(C)c1=O	–	·	·	·	·	·
COc1ccc(-c2cc(C(=O)NCc3ccc(Cl)cc3)no2)cc1OC	–	–	–	–	–	–
CCN1CCN(c2oc(-c3ccccc3)nc2S(=O)(=O)c2ccc(C)cc2)CC1	–	12µM	·	·	·	13µM
COC(=O)CN1CCC(=O)c2ccccc2S1(=O)=O	·	·	–	·	–	·
COc1ccccc1S(=O)(=O)Cc1ccc(C(=O)NCc2cccs2)o1	?	·	–	–	–	0.83µM
CCn1c(CNC(=O)c2ccccc2F)cc2ccccc21	–	–	24	–	142	?
O=C(COc1ccccc1-c1nc(-c2ccccc2)no1)Nc1cccc([N+](=O)[O-])c1	–	·	·	·	·	·
Cc1ccc2nc(NC(=O)COC(=O)CSc3nc(C)cc(C)n3)sc2c1	–	–	40.5	–	78.0	–
CC(=O)N/C(=C/c1ccc2c(c1)OCO2)C(=O)Nc1ccccc1	–	?	27	–	80	–
CCN(CC)c1ccc(C(=O)Nc2ccc3nc(N(CC)CC)cc(C)c3c2)cc1	–	·	·	·	·	·
Cc1ccc(-c2nc(CSCC(=O)N3CCN(C(=O)c4ccco4)CC3)c(C)o2)cc1	40µM	–	–	–	–	·
CC1(C)Cc2nc3sc4c(N(CCO)CCO)ncnc4c3cc2CO1	–	–	21.3	–	–	–
CCn1cc(Br)c(C(=O)Nc2cccc(Cl)c2)n1	–	–	17.9	–	72.8	–
O=C(CN1C(=O)/C(=C/c2ccco2)SC1=S)Nc1ccc(C(=O)O)c(O)c1	14µM	?	–	?	–	–
N#CC1=C(N)Oc2ccc3ccc(O)cc3c2C1c1cccnc1 (stereo not drawn)	–	?	–	–	–	1.3µM
SMILES	Sm TGR inh	Pf growth 96h	Cycloheximide cs	NS1 inh	Shiga inhibitor	Pf growth 48h
COc1cccc(NS(=O)(=O)c2ccc3c(c2)CCCN3C(C)=O)c1	–	–	–	–	–	·
CC(=O)Nc1cccc(NC(=O)Nc2cccc3ccccc23)c1	–	–	–	–	–	–
S=C(NCCc1ccccc1)N1CCN(C(c2ccccc2)c2ccccc2)CC1	?	?	–	–	–	9.28µM
C=CCn1c(SCC(=O)NC2CC2)nc2ccccc2c1=O	–	?	·	·	·	?
CCS(=O)(=O)N1CCCc2cc(C(=O)Nc3cccc(C(C)=O)c3)ccc21	–	·	·	·	·	·
CN(C)S(=O)(=O)c1cc(NC2CC(=O)N(c3ccc(F)cc3)C2=O)ccc1Cl (stereo not drawn)	25µM	–	–	·	–	–
O=C(CSc1n[nH]c(=O)n1-c1ccc2c(c1)OCCO2)Nc1ccccc1	–	–	–	–	–	–
CC1C/C(=N/N2C(=O)CSC2=S)CC(C)(C)C1 (stereo not drawn)	?	13µM	–	–	–	–
CCn1cc(C(=O)O)c(=O)c2cc(F)c(N3CCN(C(=S)NC(=O)c4ccc(Br)cc4)CC3)cc21	–	–	–	·	–	?
COc1ccc(C2CC(c3ccc(Cl)cc3)=NN2C(=O)c2cccc([N+](=O)[O-])c2)cc1 (stereo not drawn)	–	?	19.1	?	–	?
CCc1cccc2sc(N(CCCN3CCOCC3)C(=O)CS(=O)(=O)c3ccccc3)nc12	–	?	·	·	·	9.3µM
O=C(/C=C1\NC2(CCCC2)Cc2ccccc21)C(=O)N/N=C/c1ccccc1O	–	–	23	?	–	–
Cc1ccc(-n2nc(CO)c(C(=O)NCCCc3ccccc3)n2)cc1	–	·	·	·	·	·
O=C(COc1ccccc1)Nc1ccccc1C(=O)OCc1cc(=O)n2nc(C3CC3)sc2n1	–	·	·	·	·	·
C/C(=N\Nc1ccc(F)cc1F)c1ccc(N2CCOCC2)cc1	?	–	24	·	–	–
CCN1CCN(Cc2ccc(NC(=O)c3ccc(C)c(NC(=O)c4cccc5[nH]ccc45)c3)cc2C(F)(F)F)CC1	–	10µM	53	–	94	12µM
O=C(CSCc1ccc(F)cc1)N1CCN(c2ccccc2F)CC1	–	·	·	·	·	·
COc1cccc(C(C(=O)NC(C)(C)C)N(CCc2ccccc2)C(=O)CCC(=O)Nc2cc(C)on2)c1OC (stereo not drawn)	–	–	–	–	–	?
Cn1c(O)c(/C=C2\N=c3ccccc3=C2CCNC(=S)NC2CC2)c(=O)n(C)c1=O	5.62µM	–	–	–	–	–
COc1ccc(-c2ccc3ccccc3n2)cc1OC	–	–	46.0	–	132.6	–
Cc1cccc(CS(=O)(=O)Cc2ccc(C(=O)NCc3ccc(Cl)cc3)o2)c1	–	·	·	·	·	·
O=[N+]([O-])c1ccc2[nH]c3nc4ccccc4nc3c2c1	–	–	–	–	–	–
CC(=O)n1cc(/C=N/NC(=O)c2ccccc2O)c2ccccc21	–	–	25.7	–	65.6	–
Cc1cc(-c2nnc(CCC(=O)NCC(C)c3ccccc3)o2)no1 (stereo not drawn)	–	–	–	–	–	–
CC(=O)c1ccc(NC(=O)CSCCO)cc1	–	·	21	–	81	–
COCc1nc2ccccc2n1CCOc1cccc(C)c1	–	·	·	·	·	·
CCN(CC)C(=O)CCCOc1ccc(Cl)cc1Cl	–	–	–	–	91	–
C/C(=N\OCC(=O)Nc1ccccc1C(C)(C)C)c1ccc2c(c1)OCCO2	–	?	–	–	–	9.3µM
Cc1cc(C)cc(OCc2nc(-c3cccnc3)no2)c1	–	–	–	–	–	–
